In PubChem BioAssay AID1456 (Vanderbilt High Throughput Screening Facility, 2008) one finds B-score of Tl+ flux slope (higher = more flux/activation; lower = inhibition) data, which are given here for 50 compounds.

The whole screen tested about 190,000 compounds, of which about 4,100 (2.2%) were called active. Only a selection was taken, and actives are over-represented in it overall. Unmarked numbers belong to inactive results.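 Rule for the calls: active = thallium flux slope and its plate-corrected score both differing from the plate sample mean at a set confidence after two filtering rounds, in either direction; inactive = the rest.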

In the assay the target is Solute carrier family 12 member 5 (Homo sapiens) (UniProt Q9H2X9). Put plainly: modulation of human KCC2 ion transport – cell-based, HEK293 KCC2, FluoZin-2 fluorescence, MLSMR, primary screen (AID 1456).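 Note: slope of fluorescence scaled to starting intensity during 10 to 20 s after thallium.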 To be noted: KCC2 cells, thallium flux FluoZin-2 fluorescence; at 10 µM.
Chain of Solute carrier family 12 member 5 (Homo sapiens) (Q9H2X9 whole entry, looked up): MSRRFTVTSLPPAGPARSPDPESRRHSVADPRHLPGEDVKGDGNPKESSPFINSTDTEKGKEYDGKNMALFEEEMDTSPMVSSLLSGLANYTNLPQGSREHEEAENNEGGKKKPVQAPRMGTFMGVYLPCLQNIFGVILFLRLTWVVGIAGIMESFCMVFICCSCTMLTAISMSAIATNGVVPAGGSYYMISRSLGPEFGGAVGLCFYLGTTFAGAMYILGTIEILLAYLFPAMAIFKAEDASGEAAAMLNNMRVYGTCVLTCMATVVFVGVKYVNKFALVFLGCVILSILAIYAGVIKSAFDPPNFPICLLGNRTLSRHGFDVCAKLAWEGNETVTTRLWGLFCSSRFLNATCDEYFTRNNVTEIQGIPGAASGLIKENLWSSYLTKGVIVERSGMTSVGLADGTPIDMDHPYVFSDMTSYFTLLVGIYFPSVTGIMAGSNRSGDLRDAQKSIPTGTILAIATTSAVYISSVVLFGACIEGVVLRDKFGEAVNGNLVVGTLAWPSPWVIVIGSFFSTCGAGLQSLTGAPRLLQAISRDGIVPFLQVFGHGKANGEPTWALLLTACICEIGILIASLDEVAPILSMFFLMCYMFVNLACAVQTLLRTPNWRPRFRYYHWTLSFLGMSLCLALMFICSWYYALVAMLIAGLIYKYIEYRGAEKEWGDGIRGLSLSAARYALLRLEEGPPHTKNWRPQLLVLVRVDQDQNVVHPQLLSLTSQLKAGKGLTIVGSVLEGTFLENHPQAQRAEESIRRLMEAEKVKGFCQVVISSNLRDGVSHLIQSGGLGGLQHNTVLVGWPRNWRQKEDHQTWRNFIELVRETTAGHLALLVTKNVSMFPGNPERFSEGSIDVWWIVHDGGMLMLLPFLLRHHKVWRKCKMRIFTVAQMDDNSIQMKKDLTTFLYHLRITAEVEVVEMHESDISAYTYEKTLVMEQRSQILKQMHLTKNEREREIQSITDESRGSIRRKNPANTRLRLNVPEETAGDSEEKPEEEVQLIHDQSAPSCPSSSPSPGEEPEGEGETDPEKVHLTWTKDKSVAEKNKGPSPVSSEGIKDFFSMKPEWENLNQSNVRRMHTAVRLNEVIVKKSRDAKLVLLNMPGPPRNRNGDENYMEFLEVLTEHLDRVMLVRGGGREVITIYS
In the case of `COC(=O)c1ccccc1NC(=S)NC(=O)c1ccccc1F`, the B-score of Tl+ flux slope (higher = more flux/activation; lower = inhibition) was 4.93.
For `COc1ccc(N(Cc2ccccc2)S(=O)(=O)c2cccc(C(=O)O)c2)cc1` the value was -1.07; for `O=C(COc1ccccc1[N+](=O)[O-])N/N=C/c1ccc[nH]1`, 1.37.
`COc1cccc(NC(=O)C(Sc2nc3ccccc3c(=O)n2CC(C)C)c2ccccc2)c1` (stereo not given): the B-score of Tl+ flux slope (higher = more flux/activation; lower = inhibition) is 7.69 (active).
With `CCCCn1c(=S)[nH]c2cc(S(=O)(=O)N3CCCCC3)ccc21` the figure was 0.854; with `O=C(NN=C1CCC(=NNC(=O)c2cccnc2)CC1)c1cccnc1`, 0.0392.
Regarding `COc1cccc2sc(NNC(=O)c3nc4ccccc4s3)nc12`, the B-score of Tl+ flux slope (higher = more flux/activation; lower = inhibition) was 92.4 (active).
Regarding `CCOc1ccc(NS(=O)(=O)c2ccc(C)c(C(N)=O)c2)cc1`, the B-score of Tl+ flux slope (higher = more flux/activation; lower = inhibition) was -0.277.
For `Cc1ccccc1NC(=S)NNC(=O)c1cccc(Br)c1` the value was 11.3 (active); for `S=c1[nH]nc(-c2cc(-c3ccccc3)n[nH]2)n1/N=C/c1c2ccccc2cc2ccccc12`, -1.01; for `Cc1ccc(C(O)P(=O)(OC(C)C)c2ccc(N(C)C)cc2)cc1` (stereo not given), 0.0994.
For `CCOC(=O)NNC(=O)c1ccc(Cl)cc1` the value was 0.095.
With `O=c1c2ccccc2nc2n1C1(CCCCC1)Cc1ccccc1-2` the figure was -0.241.
On to `Cc1cccc(NS(=O)(=O)c2ccc(C)c(C(N)=O)c2)c1`, for which the B-score of Tl+ flux slope (higher = more flux/activation; lower = inhibition) was 4.67 (active).
Take `O=C(O)CCCCCCCCCC[n+]1ccccc1`: the B-score of Tl+ flux slope (higher = more flux/activation; lower = inhibition) was 0.183.
With `Cc1occc1C(=O)NNC(=S)NCC(C)C`, the B-score of Tl+ flux slope (higher = more flux/activation; lower = inhibition) is -0.168.
In the case of `O=C(Nc1nc2ccc([N+](=O)[O-])cc2s1)c1ccncc1`, the B-score of Tl+ flux slope (higher = more flux/activation; lower = inhibition) is 0.253.
For `COC(=O)[C@H](CC(C)C)NC(=O)N1CCCCC1C` (stereo not given in full) the value was -0.124; for `Cc1ccc(S(=O)(=O)NC2(C(F)(F)F)NC(=O)N(CCc3ccccc3)C2=O)cc1` (stereo not given), -0.615; for `CC[C@@H](C)[C@@H](C(=O)N1CCN(C(=O)OC(C)(C)C)CC1)n1cc(CCC(=O)O)nn1`, 3.74 (active).
For `O=C(/C=C/c1c(Cl)cccc1Cl)NCc1ccccc1`, the B-score of Tl+ flux slope (higher = more flux/activation; lower = inhibition) is 0.452.
For the compound `Cc1ccccc1N/N=C/c1ccc(N2CCOCC2)cc1`, the B-score of Tl+ flux slope (higher = more flux/activation; lower = inhibition) is 3.06 (active).
Turning to `Cc1c(C)c(C)c2[nH]c(=S)[nH]c2c1C`, the B-score of Tl+ flux slope (higher = more flux/activation; lower = inhibition) was 0.63.
For `COc1cc(OC)c(OC)cc1/C=N/Nc1ncnc2c1[nH]c1ccc(C)cc12` the value was -1.07.
Regarding `CCN(CC(=O)Nc1cccc(S(N)(=O)=O)c1)Cc1nc2ccccc2c(=O)[nH]1`, the B-score of Tl+ flux slope (higher = more flux/activation; lower = inhibition) was 1.06.
On to `COC(=O)/C=C(\Oc1ccccc1)C1(O)CCCCC1`, for which the B-score of Tl+ flux slope (higher = more flux/activation; lower = inhibition) is 0.292.
With `Cc1noc(C)c1C(=O)OCC(=O)N1CCN(S(=O)(=O)c2ccc3ccccc3c2)CC1`, the B-score of Tl+ flux slope (higher = more flux/activation; lower = inhibition) is -0.121.
For `CCn1c(SCC(=O)N/N=C/c2ccncc2)nc2ccccc21` the value was -0.7; for `OCCCC1CCCCN1Cc1nc(Cc2ccccc2Cl)no1` (stereo not given), -0.7.
As to `CC(=O)NC(CC(=O)Nc1nccs1)c1ccccc1` (stereo not given), the B-score of Tl+ flux slope (higher = more flux/activation; lower = inhibition) is 0.0448.
Turning to `NS(=O)(=O)c1ccc(NC(=S)NC(=O)c2cccc(Br)c2)cc1`, the B-score of Tl+ flux slope (higher = more flux/activation; lower = inhibition) was 1.13.
For `O=C(N/N=C1\CCSC1)c1cc(Cl)ccc1O` the value was 0.11.
`Cc1ccc(NC(=O)/C(=C/c2ccc([N+](=O)[O-])cc2)NC(=O)c2ccccc2)cc1`: the B-score of Tl+ flux slope (higher = more flux/activation; lower = inhibition) was -1.36.
With `CSC1=N/C(=C\c2ccc3c(c2)OCO3)C(=O)S1` the figure was -0.302.
For `O=C(O)CS/C(=C\c1ccc(F)cc1)c1nc2ccccc2s1` the value was -7.14 (active); for `COc1ccccc1CNC(=O)Cn1c(=O)oc2cc(Cl)ccc21`, 0.172.
For the compound `COc1cccc(Nc2nnc(SCC(=O)N3CC(=O)Nc4ccccc43)s2)c1`, the B-score of Tl+ flux slope (higher = more flux/activation; lower = inhibition) is -0.459.
Turning to `CCO[C@H]1OC(C(=O)N2CCN(Cc3ccccc3)CC2)=C[C@@H](c2cn(C(C)=O)c3ccccc23)[C@@H]1CCCO`, the B-score of Tl+ flux slope (higher = more flux/activation; lower = inhibition) is -0.421.
On to `O=C(NN1C(=O)C2CCCCC2C1=O)c1ccco1` (stereo not given), for which the B-score of Tl+ flux slope (higher = more flux/activation; lower = inhibition) was -1.74.
For the compound `Cc1cc(C)c2cc(CN(Cc3cccs3)Cc3nnnn3CC3CCCO3)c(=O)[nH]c2c1` (stereo not given), the B-score of Tl+ flux slope (higher = more flux/activation; lower = inhibition) was -3.73 (active).
For `O=[N+]([O-])c1ccc(N=Cc2c(O)ccc3ccccc23)cc1` the value was -0.766; for `CCOC(=O)Cc1cc(=O)[nH]c(/N=C(\N)Nc2ccc(OC)cc2)n1`, -0.288.
With `CCCCN1Cc2c(nc3cc(-c4ccccc4)[nH]n3c2=O)C1=O` the figure was -0.758; with `CC(C)c1cc(CN2CCOCC2)cc(C(C)C)c1O`, -0.911.
Consider `COc1ccccc1NC(=S)NC(=O)C(C)C`, for which the B-score of Tl+ flux slope (higher = more flux/activation; lower = inhibition) was 1.52.
For `CC(Nc1nc(N2CCOCC2)nc2ccccc12)c1ccccc1` (stereo not given) the value was -0.0767; for `O=c1[nH]c2ccccc2s1`, 10.2 (active); for `CCOC(=O)N/N=C1\CC(C)S(=O)(=O)c2ccc(Cl)cc21` (stereo not given), -0.00493.
Take `CN(C)S(=O)(=O)c1ccc(C(=O)NCC(C)(C)N2CCOCC2)cc1`: the B-score of Tl+ flux slope (higher = more flux/activation; lower = inhibition) is -0.162.
As to `CN(C)S(=O)(=O)c1cccc(NC(=S)NCc2ccc3c(c2)OCO3)c1`, the B-score of Tl+ flux slope (higher = more flux/activation; lower = inhibition) is -0.00969.
